LGR2 inh = blocks bursicon-induced cAMP signaling via Drosophila LGR2; AID 720647; HEK293 LGR2, CRE-luciferase, bursicon-stimulated, 4 h; hit rate 0.35% among 380,000; inhibition, % at 9.99 µM;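 active means drop in luminescence signal, shown as inhibition above about 50% in the replicate tests, limit read from the data, passing the limit was not always enough; inconclusive means probably only some replicates passing the limit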;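 further: agonist challenge used bursicon conditioned medium at about half maximal strength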
HSP90 refold inh = blocks HSP90-mediated luciferase refolding in reticulocyte lysate; inhibition, % at 5.6 µM; Rabbit reticulocyte lysate, luciferase refolding luminescence, 3 h; AID 1789; hit rate 0.91% among 290,000;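 active means inhibition above the screen-wide mean plus 3 SD, computed separately per campaign, cut at about 16% in these data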;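 further: inhibitors lower the luminescence because luciferase stays unfolded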
TROY signal inh = inhibitors of TROY-dependent NF-kB signaling | Q293 LMP1-TROYcd NF-kB luciferase reporter, 4 h | hit rate 0.98% among 360,000 | inhibition, % at 10 µM | AID 1347056;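 active means compounds whose plate-normalised and pattern-corrected inhibition of the luciferase reporter signal at the single screening dose is 50% or more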
TWEAK-Fn14 inh = blocks TWEAK-Fn14 interaction in a reporter cell assay; TWEAK-stimulated Fn14 reporter cells, luciferase luminescence, 8 h; inhibition, % at 10 µM; hit rate 2% among 360,000; in the data active means inhibition above about 50%
Of the large screens only hits and unclear results are named; the others gave an inactive call. Rows were chosen to be rich in hits. Some 2.2% of all compounds tested hit in one or more screens of this group.

Fc1ccc(Nc2ccc3ccccc3n2)c(F)c1	HSP90 refold inh 34, TWEAK-Fn14 inh 52
O=C(Nc1ccc(F)cc1)Nc1cc(OCC(F)(F)F)cc(OCC(F)(F)F)c1	TROY signal inh 53, TWEAK-Fn14 inh 54
C[C@@H]1ON(C)[C@H]2C[C@H]3c4[nH]c5cccc(-c6ccccc6)c5c4CCN3C[C@@H]12	none (no result: HSP90 refold inh, TROY signal inh, TWEAK-Fn14 inh)
N#C/C(=C\c1coc2ccc(O)cc2c1=O)C(=O)Nc1nc2ccccc2s1	TROY signal inh 52, TWEAK-Fn14 inh 73
C[C@@H]1CN([C@@H](C)CO)C(=O)Cc2cc(NC(=O)C3CCCCC3)ccc2O[C@H]1CN(C)C(=O)Nc1ccc(C(F)(F)F)cc1	none (no result: HSP90 refold inh, TROY signal inh, TWEAK-Fn14 inh)
CN1C(=O)c2cc(NC(=O)Cc3cccs3)ccc2OC[C@H]2O[C@H](CC(=O)O)CC[C@H]21	none (no result: HSP90 refold inh, TROY signal inh, TWEAK-Fn14 inh)
O=C(CCN1C(=O)/C(=C/c2ccccc2Cl)SC1=S)N1CCCC1	none
CCCC(=O)Nc1ccc2c(c1)OC[C@@H](C)N(C(=O)CC)C[C@@H](C)[C@H](OC)CN(C)C2=O	none (no result: HSP90 refold inh, TROY signal inh, TWEAK-Fn14 inh)
CCCCNS(=O)(=O)c1ccc2nc(SCC(=O)Nc3sccc3C#N)[nH]c2c1	TROY signal inh 71 (no result: LGR2 inh)
COc1ccc(Cc2nc3ccc(C(=O)NCCc4ccncc4)cc3o2)cc1OC	none
CC1C/C(=C\c2cccnc2)C(=O)/C(=C/c2cccnc2)C1 (stereo not drawn)	LGR2 inh 85.5, TROY signal inh 52.0, TWEAK-Fn14 inh 102.9
CCOC(=O)c1cnc2ccc(C)cc2c1Nc1ccc(N2CCOCC2)cc1	TWEAK-Fn14 inh 56 (no result: LGR2 inh)
COc1ccc(Cl)cc1Nc1nc(N)c2ccccc2n1	none
N=C1S/C(=C\c2ccc(-c3cccc(Cl)c3)o2)C(=O)N1c1nccs1	TWEAK-Fn14 inh 90
C[C@@H]1CN([C@@H](C)CO)C(=O)c2cc(C3=CCCC3)cnc2O[C@H]1CN(C)C(=O)c1ccncc1	none (no result: HSP90 refold inh, TROY signal inh, TWEAK-Fn14 inh)
CC(=O)Oc1ccc(C(=O)Nc2ccc(S(=O)(=O)NCC3CCCO3)cc2)cc1 (stereo not drawn)	TROY signal inh 51
O=C(Nc1nnc([C@H]2C[C@H](O)[C@@H](CO)O2)s1)c1cccc(C(F)(F)F)c1	none (no result: LGR2 inh, HSP90 refold inh)
Nc1nccc(SCc2ccc(Cl)cc2Cl)n1	TWEAK-Fn14 inh 57 (no result: HSP90 refold inh)
CCN1/C(=C/c2ccc3ccccc3[n+]2CC)C=Cc2ccccc21	TROY signal inh 52, TWEAK-Fn14 inh 56 (no result: LGR2 inh)
CC(=O)Nc1ccc(-c2ccnc(-c3ccc(NC(C)=O)cc3)n2)cc1	TWEAK-Fn14 inh 62
CSc1ccccc1C(=O)N1CCc2ccc(NC(=O)c3ccccn3)cc2C1	TROY signal inh 74.0, TWEAK-Fn14 inh 60.5 (no result: HSP90 refold inh)
O=C(/C=C/c1ccccc1)c1ccccc1	none
CC(C)C[C@H](CO)Nc1nc(Nc2cccc(Cl)c2)c2ncn(C(C)C)c2n1	TWEAK-Fn14 inh 79 (no result: HSP90 refold inh)
ON=C1c2ccccc2-c2cc(Br)ccc21	TWEAK-Fn14 inh 71 (no result: LGR2 inh, HSP90 refold inh)
CSc1ccc(C(=O)N2CCc3ccc(NC(=O)c4ccccn4)cc3C2)cc1	none
Cc1ccc(O)c(Nc2nc(-c3ccccc3)nc3ccccc23)c1	none
COc1cc(CC(NC(C)=O)C(=O)NC2CCN(C(=O)C3CC3)CC2)cc(OC)c1 (stereo not drawn)	TROY signal inh 55.0
CCc1c(C)[nH]n(-c2nc(-c3ccccc3)cs2)c1=O	none
COC(=O)CN(c1ccc(C)cc1)S(=O)(=O)c1ccc2c(c1)n(C)c(=O)c(=O)n2C	none (no result: LGR2 inh)
COc1cc(N=c2c([N+](=O)[O-])nn(-c3ccc4c(c3)OCCO4)n2O)cc(OC)c1	TROY signal inh 53
C[C@@H]1CN([C@H](C)CO)C(=O)c2cccc(NC(=O)Nc3ccc(C(F)(F)F)cc3)c2O[C@H]1CN(C)C(=O)Nc1ccc(C(F)(F)F)cc1	none (no result: HSP90 refold inh, TROY signal inh, TWEAK-Fn14 inh)
CN(C)CCCN(Cc1cc2cc3c(cc2[nH]c1=O)OCO3)C(=S)Nc1ccccc1	none
COc1ccc(S(=O)(=O)N(C)C[C@H]2Oc3c(NS(=O)(=O)c4ccc(Cl)cc4)cccc3C(=O)N([C@H](C)CO)C[C@H]2C)cc1	none (no result: HSP90 refold inh, TROY signal inh, TWEAK-Fn14 inh)
CC(=O)N1[C@@H]2c3ccc(C4=CCCCC4)c(=O)n3C[C@H]1[C@H](CO)[C@H]2C(=O)N[C@@H](C)c1ccccc1	none (no result: HSP90 refold inh, TROY signal inh, TWEAK-Fn14 inh)
CC(C)NC(=O)N1Cc2cc(C(=O)NC3CCCCC3)nc(-c3cccc(-c4cccnc4)c3)c2[C@H]1CCO	none (no result: HSP90 refold inh, TROY signal inh, TWEAK-Fn14 inh)
Cc1ccc(C#N)c(SCc2ccccc2F)n1	none
CCc1nccn1C(=O)c1cnn2c(C(F)F)cc(-c3ccc(C)cc3)nc12	TWEAK-Fn14 inh 54.4
O=C(C[C@@H]1CC[C@H]2[C@@H](COC[C@@H](O)CN2C(=O)Nc2ccccc2)O1)NC1Cc2ccccc2C1	none (no result: HSP90 refold inh, TROY signal inh, TWEAK-Fn14 inh)
CC(C)(C)OC(=O)N/N=C\c1ccc([N+](=O)[O-])s1	TROY signal inh 66, TWEAK-Fn14 inh 91
CCC1CSC(Nc2ccc(C(=O)/C=C/c3ccc(Br)cc3)cc2)=N1 (stereo not drawn)	TWEAK-Fn14 inh 57
